Data as given in the supplement of paper PMC6555819.

Tests used:
Assay in all cases: PBM binding z-score (relative to random genomic background probes); higher = stronger binding; sequences stand for … in GC…GCGATTGACAGCGTAGAATGAAGG
[1] = tested on: RARb homodimer (NR concentration 270 nM)
Procedure, shortened: (§1)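 The probes on custom Agilent 4×180K protein-binding microarrays were double-stranded, with 34-nt variable regions bearing direct-repeat seeds, single-nucleotide variants, half-site ablations and random human genomic background sequences. Incubation lasted 1 h with ligand-free nuclear receptor dimers in PBS pH 7.4, 2% milk, 0.02% Triton X-100, 1 mM DTT, 0.2 mg/mL BSA and 0.4 mg/ml salmon testes DNA. Antibodies against each partner (one per run) detected bound dimers, and fluorescence scans were regression-normalized. Binding z-scores take the random background probes as reference.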

[2] = tested on: RARg:RXRa (NR concentration 270 nM, RXRa partner concentration 90 nM)
Procedure, shortened: as §1

[3] = tested on: RARg homodimer (NR concentration 270 nM)
Procedure, shortened: as §1

[4] = tested on: RXRa DBDmut IVT, anti-RXR (DBD mutation: RXRa K156A/R161A, NR concentration 90 nM)
Procedure, shortened: as §1

[5] = tested on: RXRa homodimer (NR concentration 180 nM)
Procedure, shortened: as §1

[6] = tested on: THRa:RXRa (NR concentration 90 nM, RXRa partner concentration 90 nM)
Procedure, shortened: as §1

[7] = tested on: THRa homodimer (NR concentration 90 nM)
Procedure, shortened: as §1

[8] = tested on: VDR homodimer (NR concentration 270 nM)
Procedure, shortened: as §1

Sequence | PBM binding z-score [1] | PBM binding z-score [2] | PBM binding z-score [3] | PBM binding z-score [4] | PBM binding z-score [5] | PBM binding z-score [6] | PBM binding z-score [7] | PBM binding z-score [8]
GCGTCTGGGGCATCAGCAGGTTACCATAACTTAA | 0.953 | 0.859 | 0.544 | 0.254 | 0.243 | 1.06 | -0.103 | -0.379
ACTAGCAGGCCAAGTTTGGGACACTCAAACAAAG | 0.289 | 0.191 | 0.555 | -0.499 | -0.592 | 1.45 | 0.404 | -0.549
CAACCTAGGTCAAGGTCAAAGTCGGTTTGTGCCA | 5.28 | 6.18 | 6.82 | 2.98 | 6 | 4.3 | 3.92 | 4.12
GCGACTGGGGCATCAGCAGGGTACCATAACTTAA | 0.489 | 0.0941 | 0.0483 | -0.313 | -0.0228 | 0.147 | -0.7 | -0.477
CCCAGTTGGTCAAGGTCACACACGCTATAGGTAC | 4.34 | 4.75 | 4.74 | 2.13 | 4.74 | 4.16 | 4.46 | 4.2
AGAATGAGGTTATTAAGATCAGGGAATTGCGGTC | 1.05 | 1.17 | 0.93 | 1.91 | 1.89 | 2.18 | 0.599 | 0.931
AGTCCAAGTTCAGGACGAGGTAACGTAAAGCACG | 1.71 | 2.68 | 2.35 | 3.51 | 1.3 | 3.44 | 1.65 | 2.91
CCTACTGGGGCAGAAAGGTTACCATACCATCCGG | 2.22 | 1.62 | 1.59 | -1.01 | 1.56 | 0.807 | -0.439 | -0.187
TCAAATAGGTAAACAGGTGAAAGTCCGTAAGTTA | 0.737 | 0.645 | 0.221 | 1.46 | 1.15 | 0.783 | 0.141 | 0.236
GCTGCTAGGTCAACTAATGGTCAGCTAAAGCTCG | 3.51 | 5.28 | 5.52 | 1.38 | 2.65 | 2.74 | 0.777 | -0.0577
CAGCCTAGGTCAGGCCCAGTATAGGAGGAACGTT | 2.11 | 2.54 | 3.21 | -0.298 | 1.14 | 1.66 | 0.183 | -0.788
AGAATGAGGTTATACGTAGATCATGGAAGAAAGT | 1.02 | 2.06 | 1.29 | 1.74 | 2.45 | 2.42 | 0.532 | 0.975
CTCGAAAGGTCGGTTGAGGTGTGTATACGGATAA | 1.73 | 2.34 | 2.27 | 0.858 | 1.74 | 3.69 | -0.0744 | 0.415
CGTCCAAGGTCAATGCTACGTCAGTGAAAGCATT | 4.04 | 5.67 | 6.18 | 3.58 | 4.83 | 3.53 | 1.75 | 2.18
ACTATTAGTTGACTTAGGGCAATCGATACGACGC | 0.586 | 0.781 | 0.924 | 0.592 | 0.921 | 1.31 | 0.18 | 0.448
ACTAGCAGGCCAAGGGTAACTCAAGATTAGTCCG | 0.76 | 0.469 | 0.734 | -0.0114 | 0.59 | 0.54 | -0.321 | -0.349
TAGCCTAGGTCATGCGGGCCCGTATAGTGTCGGC | 2.9 | 3.77 | 4.19 | 0.324 | 3.06 | 3.06 | 1.33 | 0.149
ACTTACGGGTCAACGAGGTTATAGCCCGCGTATA | 3.68 | 5.54 | 4.99 | 2.37 | 6.11 | 3.97 | 1.14 | 3.48
TGTCAAGGTTCAAAGGTAACGTAAGTATCCACAC | 1.99 | 4.38 | 3.11 | 4.37 | 6.08 | 3.12 | -0.0609 | 4.49
CGAACTAGGTCATTGACAGGACAGTAAATAGTAA | 2.73 | 4.76 | 4.54 | 2.6 | 2.84 | 2.74 | 0.723 | 1.03
CGATCTAGGTCATTGACAGGACAGTGAATAGTAA | 2.8 | 4.48 | 4.41 | 2.67 | 2.41 | 3.11 | 1.21 | 1.49
ATATCTAGGTAAAGATAGTTCAGTGAATGCAAAT | 0.985 | 0.606 | 0.877 | 0.0845 | 0.518 | 0.642 | -0.33 | 0.327
TCAGATAGGTAAAAGGTGAAAGTCGGTGTGGTAA | 2.19 | 1.89 | 0.855 | 1.85 | 3.06 | 1.76 | 0.528 | 0.262
CGTCAAATTTCAACTAAGGTAACGTAAAGCACGC | 0.545 | 0.344 | 0.568 | 0.715 | 0.436 | 2.71 | 1.89 | 0.604
TCTTGTAGATCAGCAGTTTAAGAAAGCTGGCCAA | -0.447 | -0.29 | -0.416 | 0.659 | -0.0867 | -0.138 | -0.319 | 0.0603
CGGAGTAGGTTATGGGGCATTCAGGCAACGGTGA | 1.26 | 0.544 | 0.721 | -0.446 | 0.668 | 0.705 | 0.801 | 0.416
TACCCTAGGTCAGATCGGGCCAGTATACGCTATA | 2.63 | 2.98 | 3.5 | 0.165 | 1.54 | 4.19 | 0.64 | 0.268
TTACCAAGGTGAGCTGAGGTCGTTGGTCCAACTC | 1.6 | 1.2 | 0.604 | -0.219 | 1.34 | 4.45 | 2.2 | 2.56
